{"source": "PubChem BioAssay AID1159580", "about": "(chemical genetic matrix, 2015)", "assay": "chemical genetic growth profiling, strain panel (AID 1159580);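 note: tested at 20 µM; growth read once vehicle control cultures reached saturation at 30 °C; 1 = growth at the plate median or of vehicle wells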", "settings": "growth OD", "note": "“And” between values parts separate entries of the source, which are not always exact repeats. Equal values may be shown once. Screen size: about 5,500 compounds; about 2,000 (36%) were called active. Roughly 18% stayed inconclusive and do not appear here. This is one part of the list. A number with no mark means an inactive call. Cut-off read from the data, not from the text of the source: active = normalized growth mostly below about 0.91 (no sharp cut-off); inconclusive = no clear call, values can overlap the other calls; inactive = mostly above about 0.92.", "data": [{"smiles": "Cc1ccc(N(CC2=NCCN2)c2cccc(O)c2)cc1", "values": [{"measurement": "normalized growth", "setting": "S. cerevisiae deletion strains, locus YJR075W, strain HOC1, stronger effect = lower value", "value": 0.967}, {"measurement": "normalized growth", "setting": "S. cerevisiae deletion strains, locus YKL009W, strain mrt4, stronger effect = lower value", "value": 0.99}, {"measurement": "normalized growth", "setting": "S. cerevisiae deletion strains, locus YKL068W, stronger effect = lower value", "value": 1}, {"measurement": "normalized growth", "setting": "S. cerevisiae deletion strains, locus YKL085W, strain MDH1 (second series), stronger effect = lower value", "value": 1.03}, {"measurement": "normalized growth", "setting": "S. cerevisiae deletion strains, locus YKL085W, strain MDH1, stronger effect = lower value", "value": 1.03}, {"measurement": "normalized growth", "setting": "S. cerevisiae deletion strains, locus YKL160W, strain elf1, stronger effect = lower value", "value": 1.01}, {"measurement": "normalized growth", "setting": "S. cerevisiae deletion strains, locus YKL190W, strain CNB1, stronger effect = lower value", "value": 1.01}, {"measurement": "normalized growth", "setting": "S. cerevisiae deletion strains, locus YKR001C, strain vps1, stronger effect = lower value", "value": 1.01}, {"measurement": "normalized growth", "setting": "S. cerevisiae deletion strains, locus YKR026C, strain gcn3, stronger effect = lower value", "value": 1.03}, {"measurement": "normalized growth", "setting": "S. cerevisiae deletion strains, locus YKR091W, strain srl3, stronger effect = lower value", "value": 1}, {"measurement": "normalized growth", "setting": "S. cerevisiae deletion strains, locus YLL001W, strain dnm1, stronger effect = lower value", "value": 1}, {"measurement": "normalized growth", "setting": "S. cerevisiae deletion strains, locus YLL026W, stronger effect = lower value", "value": 1.02}, {"measurement": "normalized growth", "setting": "S. cerevisiae deletion strains, locus YLL041C, strain sdh2, stronger effect = lower value", "value": 1.01}, {"measurement": "normalized growth", "setting": "S. cerevisiae deletion strains, locus YLR027C, strain aat2, stronger effect = lower value", "value": 1.01}, {"measurement": "normalized growth", "setting": "S. cerevisiae deletion strains, locus YLR039C, strain RIC1, stronger effect = lower value", "value": 1.06}, {"measurement": "normalized growth", "setting": "S. cerevisiae deletion strains, locus YLR058C, strain SHM2, stronger effect = lower value", "value": 1.01}, {"measurement": "normalized growth", "setting": "S. cerevisiae deletion strains, locus YLR102C, strain apc9, stronger effect = lower value", "value": 1.01}, {"measurement": "normalized growth", "setting": "S. cerevisiae deletion strains, locus YLR113W, strain HOG1, stronger effect = lower value", "value": 1.04}, {"measurement": "normalized growth", "setting": "S. cerevisiae deletion strains, locus YLR221C, strain rsa3, stronger effect = lower value", "value": 0.998}, {"measurement": "normalized growth", "setting": "S. cerevisiae deletion strains, locus YLR258W, strain gsy2, stronger effect = lower value", "value": 1}, {"measurement": "normalized growth", "setting": "S. cerevisiae deletion strains, locus YLR262C, strain YPT6 (second series), stronger effect = lower value", "value": 1.02}, {"measurement": "normalized growth", "setting": "S. cerevisiae deletion strains, locus YLR262C, strain YPT6, stronger effect = lower value", "value": 1.02}, {"measurement": "normalized growth", "setting": "S. cerevisiae deletion strains, locus YLR268W, strain sec22, stronger effect = lower value", "value": 0.947}, {"measurement": "normalized growth", "setting": "S. cerevisiae deletion strains, locus YLR320W, strain mms22, stronger effect = lower value", "value": 0.987}, {"measurement": "normalized growth", "setting": "S. cerevisiae deletion strains, locus YLR330W, strain CHS5, stronger effect = lower value", "value": 1.01}, {"measurement": "normalized growth", "setting": "S. cerevisiae deletion strains, locus YLR342W, strain FKS1 (second series), stronger effect = lower value", "value": 1.04}, {"measurement": "normalized growth", "setting": "S. cerevisiae deletion strains, locus YLR342W, strain FKS1, stronger effect = lower value", "value": 1.02}, {"measurement": "normalized growth", "setting": "S. cerevisiae deletion strains, locus YLR357W, strain rsc2, stronger effect = lower value", "value": 1.02}, {"measurement": "normalized growth", "setting": "S. cerevisiae deletion strains, locus YLR370C, strain arc18, stronger effect = lower value", "value": 1.01}, {"measurement": "normalized growth", "setting": "S. cerevisiae deletion strains, locus YLR371W, strain rom2, stronger effect = lower value", "value": 1.01}, {"measurement": "normalized growth", "setting": "S. cerevisiae deletion strains, locus YLR384C, strain iki3, stronger effect = lower value", "value": 1.02}, {"measurement": "normalized growth", "setting": "S. cerevisiae deletion strains, locus YLR418C, strain cdc73, stronger effect = lower value", "value": 0.955}, {"measurement": "normalized growth", "setting": "S. cerevisiae deletion strains, locus YML016C, strain PPZ1, stronger effect = lower value", "value": 1.01}, {"measurement": "normalized growth", "setting": "S. cerevisiae deletion strains, locus YML032C, strain rad52, stronger effect = lower value", "value": "0.819 (active)"}, {"measurement": "normalized growth", "setting": "S. cerevisiae deletion strains, locus YML120C, strain ndi1, stronger effect = lower value", "value": 0.999}, {"measurement": "normalized growth", "setting": "S. cerevisiae deletion strains, locus YML124C, strain tub3, stronger effect = lower value", "value": 1.02}, {"measurement": "normalized growth", "setting": "S. cerevisiae deletion strains, locus YMR058W, strain fet3, stronger effect = lower value", "value": 1.02}, {"measurement": "normalized growth", "setting": "S. cerevisiae deletion strains, locus YMR078C, strain ctf18, stronger effect = lower value", "value": 1}, {"measurement": "normalized growth", "setting": "S. cerevisiae deletion strains, locus YMR125W, strain sto1, stronger effect = lower value", "value": 1.04}, {"measurement": "normalized growth", "setting": "S. cerevisiae deletion strains, locus YMR129W, stronger effect = lower value", "value": 1}, {"measurement": "normalized growth", "setting": "S. cerevisiae deletion strains, locus YMR205C, strain PFK2, stronger effect = lower value", "value": 1.02}, {"measurement": "normalized growth", "setting": "S. cerevisiae deletion strains, locus YMR223W, strain ubp8, stronger effect = lower value", "value": 0.973}, {"measurement": "normalized growth", "setting": "S. cerevisiae deletion strains, locus YMR231W, strain pep5, stronger effect = lower value", "value": 1.02}, {"measurement": "normalized growth", "setting": "S. cerevisiae deletion strains, locus YMR263W, strain SAP30, stronger effect = lower value", "value": 0.989}, {"measurement": "normalized growth", "setting": "S. cerevisiae deletion strains, locus YMR307W, strain GAS1, stronger effect = lower value", "value": "0.988 and 0.994"}, {"measurement": "normalized growth", "setting": "S. cerevisiae deletion strains, locus YNL067W, strain RPL9B, stronger effect = lower value", "value": 0.967}, {"measurement": "normalized growth", "setting": "S. cerevisiae deletion strains, locus YNL071W, strain lat1, stronger effect = lower value", "value": 1.01}, {"measurement": "normalized growth", "setting": "S. cerevisiae deletion strains, locus YNL128W, strain TEP1, stronger effect = lower value", "value": 0.988}, {"measurement": "normalized growth", "setting": "S. cerevisiae deletion strains, locus YNL153C, strain GIM3, stronger effect = lower value", "value": 0.983}, {"measurement": "normalized growth", "setting": "S. cerevisiae deletion strains, locus YNL175C, strain NOP13, stronger effect = lower value", "value": 1.02}, {"measurement": "normalized growth", "setting": "S. cerevisiae deletion strains, locus YNL183C, strain NPR1, stronger effect = lower value", "value": 0.99}, {"measurement": "normalized growth", "setting": "S. cerevisiae deletion strains, locus YNL197C, strain WHI3, stronger effect = lower value", "value": 1.03}, {"measurement": "normalized growth", "setting": "S. cerevisiae deletion strains, locus YNL209W, strain ssb2, stronger effect = lower value", "value": 1.04}, {"measurement": "normalized growth", "setting": "S. cerevisiae deletion strains, locus YNL224C, strain SQS1, stronger effect = lower value", "value": 1.06}, {"measurement": "normalized growth", "setting": "S. cerevisiae deletion strains, locus YNL233W, strain BNI4, stronger effect = lower value", "value": 0.966}, {"measurement": "normalized growth", "setting": "S. cerevisiae deletion strains, locus YNL248C, strain rpa49, stronger effect = lower value", "value": 1.03}, {"measurement": "normalized growth", "setting": "S. cerevisiae deletion strains, locus YNL250W, strain rad50, stronger effect = lower value", "value": "0.841 (active)"}, {"measurement": "normalized growth", "setting": "S. cerevisiae deletion strains, locus YNL271C, strain bni1, stronger effect = lower value", "value": 0.998}, {"measurement": "normalized growth", "setting": "S. cerevisiae deletion strains, locus YNL298W, strain CLA4, stronger effect = lower value", "value": "0.899 (active)"}, {"measurement": "normalized growth", "setting": "S. cerevisiae deletion strains, locus YNL307C, strain MCK1, stronger effect = lower value", "value": 0.969}, {"measurement": "normalized growth", "setting": "S. cerevisiae deletion strains, locus YNL322C, strain KRE1 (second series), stronger effect = lower value", "value": 1.01}, {"measurement": "normalized growth", "setting": "S. cerevisiae deletion strains, locus YNL322C, strain KRE1, stronger effect = lower value", "value": "1 and 0.995"}, {"measurement": "normalized growth", "setting": "S. cerevisiae deletion strains, locus YNR049C, strain mso1, stronger effect = lower value", "value": 1.02}, {"measurement": "normalized growth", "setting": "S. cerevisiae deletion strains, locus YNR052C, strain pop2, stronger effect = lower value", "value": 0.998}, {"measurement": "normalized growth", "setting": "S. cerevisiae deletion strains, locus YOL006C, strain TOP1, stronger effect = lower value", "value": 0.967}, {"measurement": "normalized growth", "setting": "S. cerevisiae deletion strains, locus YOL012C, strain htz1", "value": 1.24}, {"measurement": "normalized growth", "setting": "S. cerevisiae deletion strains, locus YOL147C, strain pex11, stronger effect = lower value", "value": 1.01}, {"measurement": "normalized growth", "setting": "S. cerevisiae deletion strains, locus YOR001W, strain rrp6, stronger effect = lower value", "value": 0.993}, {"measurement": "normalized growth", "setting": "S. cerevisiae deletion strains, locus YOR061W, strain CKA2, stronger effect = lower value", "value": 1.02}, {"measurement": "normalized growth", "setting": "S. cerevisiae deletion strains, locus YOR069W, strain VPS5, stronger effect = lower value", "value": 1.06}, {"measurement": "normalized growth", "setting": "S. cerevisiae deletion strains, locus YOR070C, strain gyp1, stronger effect = lower value", "value": 1}, {"measurement": "normalized growth", "setting": "S. cerevisiae deletion strains, locus YOR080W, strain dia2, stronger effect = lower value", "value": 1.04}, {"measurement": "normalized growth", "setting": "S. cerevisiae deletion strains, locus YOR083W, strain WHI5 (second series), stronger effect = lower value", "value": 1.03}, {"measurement": "normalized growth", "setting": "S. cerevisiae deletion strains, locus YOR083W, strain WHI5, stronger effect = lower value", "value": 0.969}, {"measurement": "normalized growth", "setting": "S. cerevisiae deletion strains, locus YOR106W, strain vam3, stronger effect = lower value", "value": 1.03}, {"measurement": "normalized growth", "setting": "S. cerevisiae deletion strains, locus YOR136W, strain idh2, stronger effect = lower value", "value": 1.01}, {"measurement": "normalized growth", "setting": "S. cerevisiae deletion strains, locus YOR144C, strain elg1, stronger effect = lower value", "value": 1.01}, {"measurement": "normalized growth", "setting": "S. cerevisiae deletion strains, locus YOR184W, strain ser1, stronger effect = lower value", "value": 0.975}, {"measurement": "normalized growth", "setting": "S. cerevisiae deletion strains, locus YOR231W, strain MKK1, stronger effect = lower value", "value": 1.02}, {"measurement": "normalized growth", "setting": "S. cerevisiae deletion strains, locus YOR265W, strain rbl2, stronger effect = lower value", "value": 1}, {"measurement": "normalized growth", "setting": "S. cerevisiae deletion strains, locus YOR270C, strain vph1, stronger effect = lower value", "value": 1.06}, {"measurement": "normalized growth", "setting": "S. cerevisiae deletion strains, locus YOR290C, strain snf2, stronger effect = lower value", "value": 1.02}, {"measurement": "normalized growth", "setting": "S. cerevisiae deletion strains, locus YOR316C, strain cot1, stronger effect = lower value", "value": 1.01}, {"measurement": "normalized growth", "setting": "S. cerevisiae deletion strains, locus YPL051W, strain arl3, stronger effect = lower value", "value": 1}, {"measurement": "normalized growth", "setting": "S. cerevisiae deletion strains, locus YPL055C, strain LGE1, stronger effect = lower value", "value": 0.908}, {"measurement": "normalized growth", "setting": "S. cerevisiae deletion strains, locus YPL078C, strain atp4, stronger effect = lower value", "value": 1.02}, {"measurement": "normalized growth", "setting": "S. cerevisiae deletion strains, locus YPL106C, strain sse1, stronger effect = lower value", "value": 1.01}, {"measurement": "normalized growth", "setting": "S. cerevisiae deletion strains, locus YPL240C, strain hsp82, stronger effect = lower value", "value": 1}, {"measurement": "normalized growth", "setting": "S. cerevisiae deletion strains, locus YPL241C, strain CIN2, stronger effect = lower value", "value": "1.04 and 1.01"}, {"measurement": "normalized growth", "setting": "S. cerevisiae deletion strains, locus YPL256C, strain CLN2, stronger effect = lower value", "value": 1.05}, {"measurement": "normalized growth", "setting": "S. cerevisiae deletion strains, locus YPR119W, strain clb2, stronger effect = lower value", "value": 1}, {"measurement": "normalized growth", "setting": "S. cerevisiae deletion strains, locus YPR141C, strain kar3, stronger effect = lower value", "value": 1}, {"measurement": "normalized growth", "setting": "S. cerevisiae deletion strains, locus YPR163C, strain tif3, stronger effect = lower value", "value": 0.991}, {"measurement": "normalized growth", "setting": "S. cerevisiae deletion strains, locus YPR167C, strain met16, stronger effect = lower value", "value": 1.01}, {"measurement": "normalized growth", "setting": "S. cerevisiae deletion strains, strain wtn01, stronger effect = lower value", "value": 0.977}, {"measurement": "normalized growth", "setting": "S. cerevisiae strains, strain wild type, stronger effect = lower value", "value": 1}]}]}
